Unmarked numbers belong to inactive results. The source made the active and inactive calls. No rule for the calls is given here. Some results are limits rather than exact numbers.
Potency is read from the fitted curve at half-maximal effect.

For this test, the system named is HIV-1 nucleocapsid protein NCp7 (binding to TG oligonucleotide). Description: HIV Nucleocapsid (AID 346).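 Also: potency is for inhibitors that block NC binding and lower polarization.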 Particulars: HIV-1 NC / fluorescein-TGTGTGTG probe, fluorescence polarization. The gist of the method:
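Reagents dispensed (10 nM TG4xF, 100 nM HIV-1 NC), plates spun, compounds pin-transferred, then incubated 1 hr at room temperature before FP imaging. Buffer: Hepes pH 7.5, 250mM NaCl, 1uM ZnCl2, 100 uM TCEP, 5 mM 2-mercaptoethanol.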
`COc1cccc(Nc2ncc3nc(CCc4ccccc4)c(=O)n(C)c3n2)c1`: the Potency is greater than 4 µM.
For the compound `CN(Cc1ccco1)c1cc(-c2ccccc2C(F)(F)F)ncn1`, the Potency is greater than 20 µM.
Take `Cc1nc2cnc(Oc3ccccc3)nc2n(-c2ccccc2)c1=O`: the Potency was greater than 20 µM.
As to `COc1ccc(C(=O)N2CCC[C@@]3(CCN(C(=O)Nc4cccc(F)c4)C3)C2)cc1`, the Potency is greater than 20 µM.
Regarding `COc1ccc(-n2c(=O)c(-c3cccc(F)c3)nc3cncnc32)cc1`, the Potency is greater than 20 µM.
Turning to `CN(Cc1ccco1)c1ncncc1-c1ccccc1C(F)(F)F`, the Potency was greater than 20 µM.
Take `Cn1c(=O)c(CCc2ccccc2)nc2cnc(N3CCNCC3)nc21`: the Potency is greater than 20 µM.
Consider `CN1CCN(c2ncc3ncc(=O)n(CCc4ccccc4)c3n2)CC1`, for which the Potency was greater than 20 µM.
For `CN1CCN(c2ncc3nc(-c4cccc(C#N)c4)c(=O)n(C)c3n2)CC1`, the Potency was greater than 20 µM.
Under `COc1ccc(-n2c(=O)c(-c3cccs3)nc3cnc(N4CCN(C)CC4)nc32)cc1` stands greater than 20 µM; under `COC(=O)N1CCC[C@@]2(CCN(Cc3nccs3)C2)C1`, greater than 20 µM.
`Cn1cc(-c2nc3cnc(N4CCOCC4)nc3n(C3CC3)c2=O)c2ccccc21`: the Potency was greater than 20 µM.
Consider `Cc1noc(C)c1C(=O)N1CCC[C@@]2(CCN(C(=O)Nc3ccccc3)C2)C1`, for which the Potency was greater than 20 µM.
On to `O=c1cnc2cnc(Nc3ccccc3)nc2n1CCc1ccccc1`, for which the Potency is greater than 20 µM.
In the case of `c1ccc(CNc2ncncc2-c2ccoc2)cc1`, the Potency is greater than 20 µM.
Regarding `COc1ccc(C(=O)N2CCC3(CCCN(C(=O)Nc4cccc(C#N)c4)C3)CC2)cc1`, the Potency is greater than 20 µM.
`CN1CCN(c2ncnc3ccc(-c4cccc(C#N)c4)cc23)CC1`: the Potency was greater than 20 µM.
Take `FC(F)(F)c1ccccc1-c1nc(-n2ccnc2)c2ccccc2n1`: the Potency is greater than 20 µM.
For `CC(C)NC(=O)N1CCCC2(CCN(C(=O)c3cccc(F)c3)CC2)C1`, the Potency is greater than 20 µM.
As to `O=C(c1cc(C(F)(F)F)cc(C(F)(F)F)c1)N1CCC[C@@]2(CCN(c3ncccn3)C2)C1`, the Potency was greater than 20 µM.
For `CN1CCN(c2ncnc3ccc(-c4cccc(NS(C)(=O)=O)c4)cc23)CC1`, the Potency was greater than 20 µM.
In the case of `FC(F)(F)c1ccccc1-c1cc(NCc2cccs2)ncn1`, the Potency is greater than 20 µM.
Regarding `COc1cccc(Cn2c(=O)c(-c3cc(F)cc(F)c3)nc3cnc(N4CCN(C)CC4)nc32)c1`, the Potency is greater than 20 µM.
`O=c1cnc2cnc(N3CCOCC3)nc2n1CCc1ccccc1`: the Potency is greater than 20 µM.
With `CN(C)c1ncc2nc(-c3cccs3)c(=O)n(C)c2n1`, the Potency is greater than 4 µM.
Regarding `COc1ccccc1CNc1ccnc(-c2cccc(NS(C)(=O)=O)c2)n1`, the Potency was greater than 20 µM.
Under `COc1ccc(-c2nc3cnc(N4CCNCC4)nc3n(C)c2=O)cc1` stands greater than 20 µM; under `Cc1nc2cnc(N3CCN(C)CC3)nc2n(Cc2cccs2)c1=O`, greater than 20 µM.
For the compound `CN(Cc1ccco1)c1ncncc1-c1cccnc1`, the Potency was greater than 20 µM.
For `CCNc1ncc2nc(-c3cc(F)cc(F)c3)c(=O)n(C[C@H]3CCCO3)c2n1`, the Potency is greater than 20 µM.
On to `O=C(c1csnn1)N1CCC[C@@]2(CCN(c3ccncc3)C2)C1`, for which the Potency is greater than 20 µM.
For `CCNc1ncc2ncc(=O)n(CCc3ccccc3)c2n1`, the Potency is greater than 20 µM.
Take `CCNc1ncc2nc(-c3ccccc3)c(=O)n(-c3ccc(OC)cc3)c2n1`: the Potency was greater than 20 µM.
In the case of `COc1ccc(-c2nc3cnc(OC)nc3n(Cc3cccc(OC)c3)c2=O)cc1`, the Potency was greater than 20 µM.
Under `O=c1c(-c2ccccc2)nc2cnc(N3CCNCC3)nc2n1Cc1cccs1` stands greater than 20 µM; under `N#Cc1cccc(-c2nc(NCc3ccccc3)c3ccccc3n2)c1`, greater than 20 µM.
On to `COc1cccc(Cn2c(=O)c(-c3cccc(C#N)c3)nc3cnc(Nc4ccccc4)nc32)c1`, for which the Potency was 0.198 µM (active).
On to `COc1cccc(Nc2ncc3nc(CCc4ccccc4)c(=O)n(C4CC4)c3n2)c1`, for which the Potency is greater than 4 µM.
The figure for `O=S(=O)(c1ccccc1)N1CCC2(CCCN(c3ccccc3)C2)CC1` is greater than 20 µM.
